In PubChem BioAssay (NCI) one finds growth inhibition data, which are given here for 9 compounds.

Assay [1] in a line: NCI Yeast Anticancer Drug Screen. Data for the rad50 strain (AID 155).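 Also: 0% = growth of vehicle-only cultures of the same strain.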 The settings on record: S. cerevisiae rad50 strain growth inhibition, active compounds read high. Summed up: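 Compounds were tested on a yeast strain with an engineered DNA damage repair alteration; the reported value is growth inhibition normalised to vehicle treatment.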
The nature of assay [2]: NCI Yeast Anticancer Drug Screen. Data for the mec2-1 strain (AID 157). Particulars: S. cerevisiae mec2-1 strain, active compounds read high. Summed up:
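Using mec2-1 yeast: add compound, measure growth, express inhibition versus vehicle-treated cultures.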

Assay [3] is described as follows: NCI Yeast Anticancer Drug Screen. Data for the sgs1 mgt1 strain (AID 161).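 Also: 0% = growth of cultures given vehicle only.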 Particulars: S. cerevisiae sgs1 mgt1 strain, active compounds read high. Summed up:
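Percent growth inhibition was derived by comparing compound-exposed mutant yeast with vehicle-exposed cultures. The strain carries alterations in DNA damage repair.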

Assay [4] in a line: NCI Yeast Anticancer Drug Screen. Data for the cln2 rad14 strain (AID 165).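 Also: 0% = growth equal to vehicle treated cultures.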 The settings on record: S. cerevisiae cln2 rad14 strain, active compounds read high. Summed up: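 Yeast strain cln2 rad14, bearing defects in cell cycle control and DNA repair, serves as the test system; values reflect growth inhibition compared with vehicle.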
The nature of assay [5]: NCI Yeast Anticancer Drug Screen. Data for the mlh1 rad18 strain (AID 175). The settings on record: S. cerevisiae mlh1 rad18 strain growth inhibition, active compounds read high. Summed up: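 Steps: expose repair-defective yeast to compound; measure growth; express inhibition against vehicle-treated controls.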
Assay [6] can be described thus: NCI Yeast Anticancer Drug Screen. Data for the bub3 strain (AID 167). The settings on record: S. cerevisiae bub3 mutant strain, active compounds read high. Summed up:
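Growth of a checkpoint-deficient yeast mutant is measured after compound exposure. Values represent inhibition relative to vehicle.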

Setting [7] is: at 5.0 µM (retest, dose inferred, filed as 0.5).
Where [8] appears, read: at 50.0 µM (retest, dose inferred, filed as 5.0).

Several values for one entry are separate records, joined by “and”; a condition that tells them apart may be missing. Identical values can stand only once. This is part of a sample that, as a whole, favours compounds with a hit. Of some 79,000 tested, about 15% had one in any assay. Values without a mark were called inactive. Activity calls are given as the source filed them. Rule as the data show it: active = growth inhibition above about 70%; inactive = the rest.

For `N#Cc1ccccc1C(Cl)(Cl)Cl`, the growth inhibition in assay [1] (setting [7]) is 3%; in assay [1] (setting [8]), -6%; in assay [1] (at 50.0 µM), -5.55%; in assay [2] (setting [7]), 6%; in assay [2] (setting [8]), 12%; in assay [2] (at 50.0 µM) it was -21.9%. Also, the growth inhibition in assay [3] (setting [7]) is -8%; in assay [3] (setting [8]), 3%; in assay [3] (at 50.0 µM), -7.1%; in assay [4] (setting [7]), 38%; in assay [4] (setting [8]) it was 18%; in assay [4] (at 50.0 µM), 27.1%. The growth inhibition is 9% in assay [5] (setting [7]), 28% in assay [5] (setting [8]) and -0.3% in assay [5] (at 50.0 µM).

As for `O=C(O)C(O)(c1ccccc1)C1(O)CCCCC1` (stereo unspecified), the growth inhibition in assay [1] (setting [7]) is -147%; in assay [1] (setting [8]), -173%; in assay [1] (at 50.0 µM) it was 1.7%; in assay [2] (setting [7]) it was -47%; in assay [2] (setting [8]), -54%; in assay [2] (at 50.0 µM) it was 7.95%. Further, the growth inhibition in assay [3] (setting [7]) is -53%; in assay [3] (setting [8]), -64%; in assay [3] (at 50.0 µM), 17.2%; in assay [4] (setting [7]), -54%; in assay [4] (setting [8]), -61%; in assay [4] (at 50.0 µM), 3.15%. Also, the growth inhibition in assay [6] (setting [7]) was -64%; in assay [6] (setting [8]), -83%; in assay [6] (at 50.0 µM) it was -3.65%; in assay [5] (setting [7]), -114%; in assay [5] (setting [8]) it was -127%; in assay [5] (at 50.0 µM) it was 50.3%.

For `C[C@@H]1CCC2[C@@H](C)[C@H](O[C@H]3O[C@@H]4O[C@@]5(C)CCC6[C@H](C)CCC([C@H]3C)[C@]64OO5)O[C@@H]3O[C@@]4(C)CCC1[C@@]23OO4` (stereo partly specified), the growth inhibition in assay [1] (setting [7]) is 92% (active); in assay [1] (setting [8]), 93% (active); in assay [1] (at 50.0 µM), 90.2% (active); in assay [2] (setting [7]), 95% (active); in assay [2] (setting [8]), 94% (active); in assay [2] (at 50.0 µM), 91.6% (active). The growth inhibition in assay [3] (setting [7]) is 94% (active); in assay [3] (setting [8]), 95% (active); in assay [3] (at 50.0 µM), 92% (active); in assay [6] (setting [7]), 92% (active); in assay [6] (setting [8]) it was 94% (active); in assay [6] (at 50.0 µM) it was 91.2% (active). The growth inhibition in assay [5] (setting [7]) was 93% (active); in assay [5] (setting [8]), 93% (active); in assay [5] (at 50.0 µM) it was 90.8% (active).

Regarding `Cn1cc(/C=C/[N+](=O)[O-])c2ccccc21`, the growth inhibition in assay [1] (setting [7]) is 7%; in assay [1] (setting [8]), 95% (active); in assay [1] (at 50.0 µM), 97.1% (active); in assay [2] (setting [7]), -2%; in assay [2] (setting [8]) it was 96% (active); in assay [2] (at 50.0 µM), 97.3% (active). Further, the growth inhibition was 2% in assay [3] (setting [7]); 97% (active) in assay [3] (setting [8]); 98.4% (active) in assay [3] (at 50.0 µM); 26% in assay [4] (setting [7]); 98% (active) in assay [4] (setting [8]); 96.5% (active) in assay [4] (at 50.0 µM). In addition, the growth inhibition in assay [6] (setting [7]) was 22%; in assay [6] (setting [8]), 97% (active); in assay [6] (at 50.0 µM), 97.7% (active); in assay [5] (setting [7]), 19%; in assay [5] (setting [8]), 97% (active); in assay [5] (at 50.0 µM) it was 97.3% (active).

As to `NNc1n[nH]c(=S)n1N`, the growth inhibition was 7.2% and 1.8% and 15.1% in assay [1] (at 50.0 µM); -5.4% and 0.5% and -6.15% in assay [2] (at 50.0 µM); 9.8% and -4.35% and 4.1% in assay [3] (at 50.0 µM); 8.7% and 13% and 5.85% in assay [4] (at 50.0 µM); 9.3% and 17% and 0.45% in assay [6] (at 50.0 µM); 17.6% and -1.5% and -1.65% in assay [5] (at 50.0 µM).

As for `O=S(=O)(F)c1ccc(Cl)cc1C[P+](c1ccccc1)(c1ccccc1)c1ccccc1`, the growth inhibition in assay [1] (setting [7]) is 20%; in assay [1] (setting [8]), 77% (active); in assay [1] (at 50.0 µM), 45.9%; in assay [2] (setting [7]) it was 22%; in assay [2] (setting [8]), 82% (active); in assay [2] (at 50.0 µM), 19.9%. Further, the growth inhibition was 13% in assay [3] (setting [7]); 76% (active) in assay [3] (setting [8]); 53.5% in assay [3] (at 50.0 µM); 0% in assay [4] (setting [7]); 54% in assay [4] (setting [8]); 11.1% in assay [4] (at 50.0 µM). Further, the growth inhibition in assay [6] (setting [7]) is 12%; in assay [6] (setting [8]) it was 82% (active); in assay [6] (at 50.0 µM) it was 38.2%; in assay [5] (setting [7]), 20%; in assay [5] (setting [8]), 86% (active); in assay [5] (at 50.0 µM), 69%.

Turning to `O=[As]c1ccc([N+](=O)[O-])cc1` (stereo unspecified), the growth inhibition was 80% (active) in assay [1] (setting [7]); 100% (active) in assay [1] (setting [8]); 99.6% (active) in assay [1] (at 50.0 µM); 89% (active) in assay [2] (setting [7]); 100% (active) in assay [2] (setting [8]); 99.7% (active) in assay [2] (at 50.0 µM). In addition, the growth inhibition was 39% in assay [3] (setting [7]); 99% (active) in assay [3] (setting [8]); 99.7% (active) in assay [3] (at 50.0 µM); 99% (active) in assay [6] (setting [7]); 100% (active) in assay [6] (setting [8]); 99.3% (active) in assay [6] (at 50.0 µM). In addition, the figures for the growth inhibition in assay [5] (setting [7]), in assay [5] (setting [8]) and in assay [5] (at 50.0 µM) were 89% (active), 99% (active) and 99.5% (active), respectively.

Regarding `O=C(CBr)Nc1ccccc1Cl`, the growth inhibition was 19% in assay [1] (setting [7]); 99% (active) in assay [1] (setting [8]); 99.3% (active) in assay [1] (at 50.0 µM); -3% in assay [2] (setting [7]); 99% (active) in assay [2] (setting [8]); 99.5% (active) in assay [2] (at 50.0 µM). In addition, the growth inhibition in assay [3] (setting [7]) is 40%; in assay [3] (setting [8]), 98% (active); in assay [3] (at 50.0 µM) it was 99.1% (active); in assay [6] (setting [7]) it was 23%; in assay [6] (setting [8]) it was 99% (active); in assay [6] (at 50.0 µM), 99.5% (active). The growth inhibition in assay [5] (setting [7]) was 18%; in assay [5] (setting [8]) it was 99% (active); in assay [5] (at 50.0 µM), 99.2% (active).

Take `CCCCCC(O)C1C(=O)OC(C)C(O)/C=C/C=C/C=C/C=C/C=C(\C)C(O)C(O)C(O)CC(O)CC(O)CC(O)CC(O)CC1O` (stereo unspecified): the growth inhibition is -5.85% and -8.05% and -2.3% in assay [1] (at 50.0 µM); -36.5% and -20% and -0.45% in assay [2] (at 50.0 µM); -2.25% and -8.45% and -33% in assay [3] (at 50.0 µM); -14.2% and -5% and -4.05% in assay [4] (at 50.0 µM); -2.15% and 4.5% and 11% in assay [6] (at 50.0 µM); 17.9% and -47.9% and 0.55% in assay [5] (at 50.0 µM).
